Shown are actives, neighbours in structure and some others; about 19% of the full set was active somewhere.
AMA1-RON2 inh = qHTS for Inhibitors of AMA1-RON; Towards Development of Antimalarial Drug Lead: Primary Screen; Plasmodium falciparum AMA1 (3D7) - RON2 peptide interaction; AlphaScreen AMA1-biotinylated RON2 peptide binding; Potency, µM (highest dose often 58.2 µM), for inactives: at the highest dose activity change, negative = inhibition, usual class: inhibitors; 360,000 compounds, 0.2% hits;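 also: potency is read from the fitted curve at half-maximal effect; 0% = vehicle wells and -100% = peptide control; nearly all actives have a fitted effect of over 45% in size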
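AMA1 (3D7) with his tag at 25 nM final met compounds first, then biotinylated RON2 peptide at 25 nM; detection used donor plus acceptor beads, 10 µg/mL apiece, read by AlphaScreen after 30 min at room temperature.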
Pf growth 96h = Primary qHTS for delayed death inhibitors of the malarial parasite plastid, 96 hour incubation; P. falciparum luciferase reporter growth, 96 h; Potency, µM (top dose mostly 28.7 µM), inactives show top-dose activity change, negative = inhibition, usual class: inhibitors; 320,000 compounds, 6.9% hits; AID 504834, 2011; also: potency is read from the fitted curve at half-maximal effect; % is scaled to controls: 0 for no effect and ±100 for the full control effect
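Luminescence readout: decreased luciferase signal marks inhibited growth of reporter-expressing P. falciparum in infected red cells (2% hematocrit, 0.05% parasitemia final), exposed to compound two generations (96 h, 37 C, 5% CO2).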
Shiga inhibitor = A qHTS for Small Molecule Inhibitors of Shiga Toxin | 290,000 compounds, 9.2% hits | Vero cells, Shiga toxin protein synthesis inhibition reporter | inhibition, % at 38.7 µM; in the data active = inhibition mostly above about 28%, no sharp cut-off; inactive = mostly below about 43%; also: 0% is about no effect
SARS PLP yeast = qHTS of Yeast-based Assay for SARS-CoV PLP; Potency, µM (highest dose often 32.9 µM), without a hit: at the highest dose activity, positive = growth rescue, most hits filed as activators; AID 485353, 2010; 330,000 compounds, 0.19% hits; S. cerevisiae expressing SARS-CoV PLpro, growth rescue; calls by dose curve; also: potency is read from the fitted curve at half-maximal effect; 0% is about no effect; nearly all actives have a fitted effect of over 55% in size
CHX counter = Cycloheximide Counterscreen for Small Molecule Inhibitors of Shiga Toxin; 300,000 compounds, 12% hits; AID 2314, 2010; cell reporter, cycloheximide protein synthesis inhibition counterscreen; max response, %; in the data active = max response mostly above about 13%, no sharp cut-off; inactive = mostly below about 14%; also: read at 38.3 µM for the half of the compounds with a filed dose; 0% is about no effect
Pf growth 48h = Primary qHTS for delayed death inhibitors of the malarial parasite plastid, 48 hour incubation. AID 504832, 2011. P. falciparum luciferase growth in erythrocytes, 48 h. 310,000 compounds, 5.9% hits. Potency, µM (top dose mostly 28.7 µM), for inactives: top-dose activity change, negative = inhibition, hits mostly inhibitors; also: potency is read from the fitted curve at half-maximal effect; % is scaled to controls: 0 for no effect and ±100 for the full control effect
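Luminescence readout; reporter = integrated firefly luciferase in P. falciparum. RBC culture at 2% hematocrit, 0.1% parasitemia final, 37 C/5% CO2; decreased signal taken as growth inhibition.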
* marks the source's active call; other numbers are inactive results; ? = inconclusive; · = no result given; [ ] = remark or other dose. Unless noted, calls follow the shape of the dose curve; as a rule, active = well fitted curve in the direction sought with a large enough effect; inconclusive = small, poorly fitted or top-dose-only effect, or another doubt; inactive = no such curve, though single readings can be large; an effect the other way counts as inactive or inconclusive.

SMILES	AMA1-RON2 inh	Pf growth 96h	Shiga inhibitor	SARS PLP yeast	CHX counter	Pf growth 48h
CCCc1cc(=O)oc2c(C)c(OCC(=O)Nc3ccc(CN4CCOCC4)cc3)ccc12	0.0%	4.15µM*	-3.5	0.1%	-3.5	?
CC1(C)C2CCC1(C)C(OCCNCCOC(=O)Nc1ccccc1)C2 (stereo not drawn)	-13.6%	-15.1%	11.9	-1.3%	-1.1	?
CCNC(=S)N/N=C/c1cccc(OCc2c(F)cccc2Cl)c1	21.9%	?	33.1	6.5%	18.4	?
CCCCNCc1cc(Cl)c(OCCC)c(OCC)c1	2.9%	8.28µM*	-18.5	?	-5.3	·
CC(C)(C)c1cc(CNC(=O)C2CCC(=O)N(Cc3ccccc3F)C2)[nH]n1 (stereo not drawn)	-1.9%	·	·	·	·	·
COc1ccc2c(c1)nc(N)n2Cc1ccccc1	-1.6%	33.5%	1.0	-2.9%	0.2	?
CCOc1cc(CNC2CCCC2)cc(Cl)c1OCc1ccccc1	0.0%	?	-16.8	-6.3%	-3.1	13.1µM*
CC(=O)Nc1c(I)cc(I)c(C(=O)O)c1I	·	-18.2%	·	·	·	-14.9%
NS(=O)(=O)c1ccc(NC(=S)NNC(=O)c2ccc(Br)o2)cc1	124.4%	?	35.1	-2.6%	14.9*	-4.6%
O=C1NCN(c2ccccc2)C12CCNCC2	-8.7%	?	2.4	-1.8%	4.4	2.62µM*
COC(=O)c1nn(-c2cccc(C)c2)c2nnc(Cc3ccc(C)cc3)c(=O)n12	21.1%	-11.7%	-2.6	-19.7%	-0.3	16.0%
COc1ccccc1N1C(=O)NC(=O)/C(=C/c2ccc3c(c2)Cc2ccccc2-3)C1=O	14.1%	37.4%	45.0*	25.8%	11.7	13.1%
CC(=O)c1cccc(NC(=S)NCc2ccccc2)c1	-4.4%	33.8%	-1.8	-1.4%	-1.3	0.0%
CCCCCOC(=O)Nc1nnc(CCC)s1	-5.6%	?	41.2	15.8%	28.2*	-11.7%
Cc1cccc(OCCCC(=O)Nc2ccc(Cl)c(S(=O)(=O)N3CCOCC3)c2)c1	-1.3%	?	·	-4.4%	·	?
Cc1cc(C(F)(F)F)nc(SCCN2CCOCC2)c1C#N	0.1%	12.1%	-11.2	-0.8%	-0.8	4.9%
O=C(C(=O)N1CCCCC1)c1cn(CC(=O)N2CCCCCC2)c2ccccc12	9.8%	11.7µM*	-1.9	5.8%	-1.4	?
Cc1cc(NC(=O)COc2coc(CN3CCN(c4ccccc4F)CC3)cc2=O)no1	5.4%	9.28µM*	·	0.1%	·	?
C=CCn1c(-c2ccc(OC)cc2)nc2nc3ccccc3nc21	-9.0%	·	30.1	-4.2%	37.0*	-22.9%
CC(=O)Nc1ccc(C(=O)N/N=C/c2cccnc2)cc1	58.7%	3.7µM*	-7.5	0.7%	-2.1	0.0%
Cc1nnc2sc(SCC(=O)N3CCC(C)CC3)nn2c1=O	0.1%	3.7µM*	-12.7	0.8%	0.5	?
COc1ccc(N2CCN(C(=O)CCCC(=O)c3ccccc3)CC2)cc1	-20.2%	12.1%	9.2	0.7%	8.8	10.8%
COCCn1c(SCC(=O)N2CC(=O)Nc3ccccc32)nc2ccccc2c1=O	-6.6%	?	23.9	3.1%	5.0	?
CCOc1cc(C(=S)N2CCCC2)ccc1OC	-4.3%	12.0%	-6.4	-0.2%	-2.4	·
Nc1ccc(C(=O)N/N=C/c2cccc(Oc3ccccc3)c2)cc1	-12.9%	?	33.0	-1.1%	30.0*	8.8%
SMILES	AMA1-RON2 inh	Pf growth 96h	Shiga inhibitor	SARS PLP yeast	CHX counter	Pf growth 48h
CCCOC(=O)C[N+](C)(C)CCOC1CC2CCC1(C)C2(C)C (stereo not drawn)	7.5%	1.47µM*	4.6	0.0%	0.5	1.85µM*
Oc1cccc(/C=N\Nc2nncc(-c3ccccc3)n2)c1	27.5%	-19.0%	50.2*	0.4%	64.2*	25.2%
O=C(Nc1cccc(NC(=O)c2ccc(Br)o2)c1)c1ccccc1	-13.1%	22.7%	21.4	-32.7%	6.6	18.3%
COc1ccc(C2C(C(=O)c3cccs3)=C(O)C(=O)N2c2cccc(C)n2)cc1OC (stereo not drawn)	-1.3%	20.7%	31.7*	6.2%	19.5*	5.7%
Cc1ccc(C)n1CCN1CCN(C(=O)CC#N)CC1	-0.7%	7.2%	4.5	1.3%	7.8	4.8%
CCCOc1ccc(CN(CCC#N)C(=S)NC(=O)c2ccccc2)cc1	13.5%	15.2%	-32.1	-29.9%	23.5*	?
Cc1ccc([C@@H]2CC(=O)[C@@H]3CN(S(=O)(=O)c4ccc(C)cc4)[C@H](c4ccccc4)C[C@@H]3N2S(=O)(=O)c2ccc(Cl)cc2)cc1	8.8%	·	·	·	·	·
Cc1ccc(NC(=O)/C(=C\c2ccccc2)NC(=O)/C=C/c2ccccc2)cc1	7.7%	?	3.5	0.3%	5.1	?
O=C(O)c1cn(-c2ccc(N3CCCC3)c(F)c2)c2c(F)c(F)c(F)cc2c1=O	?	1.7%	-11.4	1.8%	0.4	19.0%
CCOc1ccc(Nc2nc(N)c([N+](=O)[O-])c(NCc3ccccc3)n2)cc1	-17.7%	?	33.6	0.5%	18.9*	5.22µM*
CCC(=O)N1N=C(c2c(O)n(C)c(=O)n(C)c2=O)CC1c1ccccc1 (stereo not drawn)	106.0%	?	-13.3	0.2%	1.3	?
Cc1nnc(NC(=O)NC(C)N2C(=O)C3C4C=CC(C4)C3C2=O)s1 (stereo not drawn)	-4.6%	-25.8%	-15.9	2.6%	0.9	2.62µM*
O=C(CNC(=O)c1ccncc1)N/N=C/c1cccc([N+](=O)[O-])c1	0.0%	?	-17.9	0.6%	2.5	9.5%
CC1CN(c2c(F)c(N)c3c(=O)c(C(=O)O)cn(C4CC4)c3c2F)CC(C)N1 (stereo not drawn)	·	4.78µM*	-2.2	·	-4.5	7.57µM*
COc1ccc(C2N=C(c3ccccc3)NO2)cc1OC (stereo not drawn)	-8.5%	247.6%	86.7*	-16.2%	21.9*	189.5%
CC1(C)CC(=O)C(N=Nc2cccc([N+](=O)[O-])c2)=C(O)C1	-14.2%	33.4%	63.4*	-4.8%	45.3*	9.4%
COc1cc(OC)cc(C(=O)NC(C(=O)Nc2ccc3c(c2)OCO3)C(C)C)c1 (stereo not drawn)	-9.2%	-64.7%	·	-5.8%	·	?
CCc1nc(SCc2ccc(Cl)cc2)n[nH]1	-4.0%	6.0%[5.75 µM]	41.1*	-0.6%	33.4*	71.6%
COc1ccc(CN2CCCCCC2)cc1	-2.2%	?	-11.3	0.9%	-1.3	?
Nc1nc(Nc2ccccc2)nc(NCc2ccccc2)c1[N+](=O)[O-]	-26.5%	?	-2.1	-0.3%	8.7	?
COc1ccc(N=NC2=C(O)CC(C)(C)CC2=O)cc1	-18.6%	?	124.5*	-11.8%	47.0*	6.2%
CCOC(=O)C1=C(COC(=O)Cc2ccc(Cl)cc2)NC(=O)NC1C (stereo not drawn)	-6.5%	-14.1%	·	-1.9%	·	-20.4%

From PubChem BioAssay
